Reference: PubChem BioAssay (NCI)
Compounds without any hit were thinned out: in the full panel of roughly 83,000, 20% have a hit.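 Note: values are percent growth. 100 is the growth of untreated cells, values between 100 and 0 indicate rising inhibition; between -100 and 0 indicates cell death.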 Activity calls are given as the source filed them. Rule for the calls: active = growth percent below 10; inactive = the rest.

What was measured:
Assay in all cases: NCI-60 one-dose screen, 48 h (100 = growth as untreated, 0 = no growth, -100 = all killed)
Conditions in all cases: 10 µM unless noted
RPMI-8226 leukemia = test system: RPMI-8226 leukemia
OVCAR-8 ovarian = test system: OVCAR-8 ovarian
OVCAR-5 ovarian = test system: OVCAR-5 ovarian
OVCAR-4 ovarian = test system: OVCAR-4 ovarian
SK-OV-3 ovarian = test system: SK-OV-3 ovarian
IGROV1 ovarian = test system: IGROV1 ovarian
OVCAR-3 ovarian = test system: OVCAR-3 ovarian
HS 578T breast = test system: HS 578T breast
NCI/ADR-RES ovarian = test system: NCI/ADR-RES ovarian
T-47D breast = test system: T-47D breast
BT-549 breast = test system: BT-549 breast
MDA-MB-435 melanoma = test system: MDA-MB-435 melanoma
SW-620 colon = test system: SW-620 colon
MCF7 breast = test system: MCF7 breast
HCT-116 colon = test system: HCT-116 colon
HCC-2998 colon = test system: HCC-2998 colon
KM12 colon = test system: KM12 colon

Measured: growth

Cc1cc(=O)oc2cc(OC(=O)CN3CCN(C)CC3)ccc12
inactive: RPMI-8226 leukemia 103% | OVCAR-8 ovarian 103% | OVCAR-5 ovarian 101% | OVCAR-4 ovarian 96.6% | SK-OV-3 ovarian 107% | IGROV1 ovarian 115% | OVCAR-3 ovarian 105% | HS 578T breast 97.9% | NCI/ADR-RES ovarian 105% | T-47D breast 102% | BT-549 breast 114% | MDA-MB-435 melanoma 100% | SW-620 colon 96.2% | MCF7 breast 93.1% | HCT-116 colon 95.8% | HCC-2998 colon 108% | KM12 colon 99.5%

COc1cc(-c2nc3sccn3c2-c2ccnc(NCCCNS(=O)(=O)c3ccc(F)cc3)n2)ccc1F
inactive: OVCAR-8 ovarian 26.7% | OVCAR-5 ovarian 112% | OVCAR-4 ovarian 51.9% | SK-OV-3 ovarian 90.4% | IGROV1 ovarian 69.6% | OVCAR-3 ovarian 65.9% | HS 578T breast 92.6% | NCI/ADR-RES ovarian 34.2% | T-47D breast 15.5% | BT-549 breast 42.8% | MDA-MB-435 melanoma 65.8% | SW-620 colon 106% | MCF7 breast 76.1% | HCT-116 colon 58.1% | HCC-2998 colon 95.5% | KM12 colon 74.2%
active: RPMI-8226 leukemia 9.51%

CCCCCCCCCCCCCCCCCCOc1ccccc1CC(=O)OCC[N+](CC)(CC)CC
inactive: OVCAR-8 ovarian 17.7% | OVCAR-5 ovarian 41% | OVCAR-4 ovarian 19.1% | SK-OV-3 ovarian 66.2% | OVCAR-3 ovarian 31.4% | HS 578T breast 38.2% | NCI/ADR-RES ovarian 95.9% | T-47D breast 23.5% | BT-549 breast 76.3% | MDA-MB-435 melanoma 11% | SW-620 colon 21.6% | MCF7 breast 12.9% | HCT-116 colon 19.8% | HCC-2998 colon 22.5% | KM12 colon 51.3%
active: RPMI-8226 leukemia -3.45% | IGROV1 ovarian -26.9%

COc1cc(/C=C/c2c(C(C)=O)c(C)nc3ccccc23)cc(OC)c1OC
inactive: RPMI-8226 leukemia 23.6% | OVCAR-8 ovarian 52.6% | OVCAR-5 ovarian 61.3% | OVCAR-4 ovarian 52.7% | SK-OV-3 ovarian 36.6% | IGROV1 ovarian 32% | OVCAR-3 ovarian 15.1% | NCI/ADR-RES ovarian 23.1% | T-47D breast 39.7% | BT-549 breast 48.4% | SW-620 colon 29.6% | MCF7 breast 19.3% | HCT-116 colon 23.9% | HCC-2998 colon 54.8% | KM12 colon 29.1%
active: HS 578T breast -16.7% | MDA-MB-435 melanoma -0.529%

BrCCCc1n(Cc2ccc3ccccc3c2)c2ccccc2[n+]1Cc1ccc2ccccc2c1
inactive: NCI/ADR-RES ovarian 58.3%
active: RPMI-8226 leukemia -58.8% | OVCAR-8 ovarian -69.2% | OVCAR-5 ovarian -4.99% | OVCAR-4 ovarian -24.7% | SK-OV-3 ovarian -38.2% | IGROV1 ovarian -71.9% | OVCAR-3 ovarian -71.5% | HS 578T breast -48.2% | T-47D breast -10.9% | BT-549 breast -73.5% | MDA-MB-435 melanoma -96.5% | SW-620 colon -81.5% | MCF7 breast -74.7% | HCT-116 colon -89.7% | HCC-2998 colon -90.1% | KM12 colon -89.7%

CN1CCN(c2ccc(-c3cc4c(Nc5ccc(F)c(Cl)c5)ncnn4c3)cc2)CC1
inactive: RPMI-8226 leukemia 13.1% | OVCAR-8 ovarian 70.4% | OVCAR-5 ovarian 95.2% | OVCAR-4 ovarian 71.2% | SK-OV-3 ovarian 92.7% | IGROV1 ovarian 49.5% | OVCAR-3 ovarian 77% | HS 578T breast 75.2% | NCI/ADR-RES ovarian 72.5% | T-47D breast 63.4% | BT-549 breast 98.5% | MDA-MB-435 melanoma 76.4% | SW-620 colon 25.2% | MCF7 breast 45.3% | HCT-116 colon 15.7% | HCC-2998 colon 53.8% | KM12 colon 13.8%

CCN(CC)Cc1cc(Nc2c3ccc(Cl)cc3nc3ccc(OC)cc23)ccc1O
inactive: RPMI-8226 leukemia 21.7% | OVCAR-8 ovarian 37.5% | OVCAR-5 ovarian 51.2% | OVCAR-4 ovarian 58.6% | SK-OV-3 ovarian 54.7% | IGROV1 ovarian 29.6% | OVCAR-3 ovarian 56.6% | HS 578T breast 72.7% | NCI/ADR-RES ovarian 42.3% | T-47D breast 67.5% | BT-549 breast 81.4% | MDA-MB-435 melanoma 60.2% | SW-620 colon 31.7% | MCF7 breast 17.4% | HCT-116 colon 12.8% | HCC-2998 colon 43.6% | KM12 colon 40.6%

COc1ccc(OC)c(/C=C/c2nnc(Nc3ccccc3)o2)c1
inactive: RPMI-8226 leukemia 103% | OVCAR-8 ovarian 105% | OVCAR-5 ovarian 93.2% | OVCAR-4 ovarian 102% | SK-OV-3 ovarian 109% | IGROV1 ovarian 109% | OVCAR-3 ovarian 103% | HS 578T breast 98.5% | NCI/ADR-RES ovarian 94.1% | T-47D breast 80.4% | BT-549 breast 97.1% | MDA-MB-435 melanoma 89.1% | SW-620 colon 113% | MCF7 breast 98.3% | HCT-116 colon 103% | HCC-2998 colon 102% | KM12 colon 89%

COc1nc2ccc(C)cc2cc1-c1nc2c(cnn2-c2ccccc2)c(=O)[nH]1
active: MDA-MB-435 melanoma 8.39%
inactive: RPMI-8226 leukemia 80.8% | OVCAR-8 ovarian 94% | OVCAR-5 ovarian 94.5% | OVCAR-4 ovarian 94.9% | SK-OV-3 ovarian 73.6% | IGROV1 ovarian 77.4% | OVCAR-3 ovarian 50.2% | HS 578T breast 90.6% | NCI/ADR-RES ovarian 74.3% | T-47D breast 81.9% | BT-549 breast 89.6% | SW-620 colon 58.5% | MCF7 breast 50.6% | HCT-116 colon 67.2% | HCC-2998 colon 96.3% | KM12 colon 70.6%

Cc1nc2cnc(N)c(C#Cc3cncc(C(=O)Nc4ccc(CN5CCN(C)CC5)c(C(F)(F)F)c4)c3)c2nc1C
active: RPMI-8226 leukemia -23% | OVCAR-5 ovarian 8.89% | OVCAR-4 ovarian -10.9% | SK-OV-3 ovarian 8.06% | IGROV1 ovarian -10.4% | OVCAR-3 ovarian 8.72% | HS 578T breast -20.2% | MDA-MB-435 melanoma 0.973% | SW-620 colon -20.9% | MCF7 breast 1.7% | HCT-116 colon 0.345% | KM12 colon -17.4%
inactive: OVCAR-8 ovarian 10.4% | NCI/ADR-RES ovarian 36.1% | T-47D breast 45.2% | BT-549 breast 35.6% | HCC-2998 colon 11.5%

Brc1ccc2[nH]cc(-c3nc(-c4c[nH]c5ccncc45)cs3)c2c1
active: RPMI-8226 leukemia -23.4% | OVCAR-8 ovarian -64.5% | OVCAR-4 ovarian -77.8% | IGROV1 ovarian -86.5% | OVCAR-3 ovarian -91.6% | HS 578T breast -48.4% | T-47D breast -48.3% | MDA-MB-435 melanoma -90.8% | SW-620 colon -76.7% | MCF7 breast -63.3% | HCT-116 colon -93.7% | HCC-2998 colon -79.3% | KM12 colon -81.9%
inactive: OVCAR-5 ovarian 38.9% | SK-OV-3 ovarian 87.6% | NCI/ADR-RES ovarian 14.1% | BT-549 breast 87.8%

Cc1cc(O)c(C2=NN(c3ccc(S(N)(=O)=O)cc3)C(c3ccccc3O)C2)cc1Cl (centres undefined)
active: OVCAR-8 ovarian 4.04% | OVCAR-5 ovarian -15.1% | IGROV1 ovarian 0.983% | OVCAR-3 ovarian -45.8% | HS 578T breast 8.33% | NCI/ADR-RES ovarian 1.92% | SW-620 colon -0.676% | MCF7 breast 7.94% | HCT-116 colon -92.9% | HCC-2998 colon -75% | KM12 colon -60.4%
inactive: RPMI-8226 leukemia 15.4% | OVCAR-4 ovarian 44% | SK-OV-3 ovarian 34.1% | T-47D breast 21.6% | BT-549 breast 99.7% | MDA-MB-435 melanoma 10%

C=C1CC[C@@]2(C#N)[C@H]3[C@H](CC[C@@H]2C)[C@@H](C)C[C@@H](CC(C)(C)C#N)[C@H]13
inactive: RPMI-8226 leukemia 40.3% | OVCAR-8 ovarian 49.1% | OVCAR-5 ovarian 48.5% | OVCAR-4 ovarian 37.7% | SK-OV-3 ovarian 46.1% | IGROV1 ovarian 42.9% | OVCAR-3 ovarian 51% | HS 578T breast 30.2% | NCI/ADR-RES ovarian 35.4% | T-47D breast 21.5% | BT-549 breast 50.4% | MDA-MB-435 melanoma 35.9% | SW-620 colon 49.9% | MCF7 breast 21.1% | HCT-116 colon 14.5% | HCC-2998 colon 37.3% | KM12 colon 35.7%

CCOC(=O)/C=C1\S/C(=N\Nc2ccc([N+](=O)[O-])cc2[N+](=O)[O-])N(Cc2ccccc2)C1=O
inactive: OVCAR-8 ovarian 73.4% | OVCAR-5 ovarian 95% | OVCAR-4 ovarian 69.2% | SK-OV-3 ovarian 104% | IGROV1 ovarian 88.5% | OVCAR-3 ovarian 83.5% | HS 578T breast 84.3% | NCI/ADR-RES ovarian 75.2% | T-47D breast 56% | BT-549 breast 109% | MDA-MB-435 melanoma 98.2% | SW-620 colon 70.9% | MCF7 breast 72.8% | HCT-116 colon 75.3% | HCC-2998 colon 93% | KM12 colon 97.5%
active: RPMI-8226 leukemia 7.78%

COc1ccc(-c2c(C(=O)NS(C)(=O)=O)n(Cc3cccc(C(F)(F)F)c3)c3ccccc23)cc1
inactive: RPMI-8226 leukemia 81.2% | OVCAR-8 ovarian 82.1% | OVCAR-5 ovarian 106% | OVCAR-4 ovarian 96.1% | SK-OV-3 ovarian 97.2% | IGROV1 ovarian 90.7% | OVCAR-3 ovarian 88.5% | HS 578T breast 86.5% | NCI/ADR-RES ovarian 94.4% | T-47D breast 87.7% | BT-549 breast 92.3% | MDA-MB-435 melanoma 97.3% | SW-620 colon 95.4% | MCF7 breast 91.4% | HCT-116 colon 84.5% | HCC-2998 colon 108% | KM12 colon 92.8%

COc1ccc2c(c1)c(-c1ccc(-c3cn(C)c4ccc(OC)cc34)o1)cn2C
inactive: RPMI-8226 leukemia 25.5% | OVCAR-8 ovarian 39.4% | OVCAR-5 ovarian 36.8% | SK-OV-3 ovarian 93.4% | IGROV1 ovarian 70.2% | OVCAR-3 ovarian 23.2% | NCI/ADR-RES ovarian 38.7% | MDA-MB-435 melanoma 89.5% | SW-620 colon 38% | MCF7 breast 65.4% | HCT-116 colon 68.6% | HCC-2998 colon 30.1% | KM12 colon 22.7%
active: OVCAR-4 ovarian -42.3% | HS 578T breast -31.2% | T-47D breast -14% | BT-549 breast 1.95%

CC(=O)O.CN1[CH-]N(Cc2ccc(C#N)cc2)c2ccccc21.[Ag+]
inactive: RPMI-8226 leukemia 88.8% | OVCAR-8 ovarian 101% | OVCAR-5 ovarian 117% | OVCAR-4 ovarian 112% | SK-OV-3 ovarian 120% | IGROV1 ovarian 111% | OVCAR-3 ovarian 116% | HS 578T breast 103% | NCI/ADR-RES ovarian 109% | T-47D breast 69.7% | BT-549 breast 102% | MDA-MB-435 melanoma 106% | SW-620 colon 57.9% | MCF7 breast 97% | HCT-116 colon 105% | HCC-2998 colon 113% | KM12 colon 86.9%
